Rows were chosen to be rich in hits. Some 2.1% of all compounds tested hit in one or more screens of this group.
IEC-6 tox-1 = cytotoxicity in IEC-6 intestinal epithelial cells, primary screen, cytotoxicity control for KLF5 inhibitor project, cell-based, luminescence; IEC-6 cytotoxicity, luminescence viability; hit rate 0.78% among 290,000; AID 1825, 2009; inhibition, % at 5 µM; in the data active = inhibition above about 22%;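 note: 0% = plate median of test compound wells and 100% = cytotoxic reference compound wells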
BaF3 parental = parental Ba/F3 cell viability inhibition, counter-screen for JAK2V617F inhibitor project, murine pro-B, CellTiter-Glo luminescence; CellTiter-Glo ATP luminescence; inhibition, % at 5.6 µM; hit rate 1.1% among 220,000; AID 1486, 2009;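 active = inhibition above a per-campaign cutoff, the mean inhibition of all tested compounds plus 3 SD, cut at about 27% in these data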;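 note: 0% = DMSO wells and 100% = JAK Inhibitor I control wells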
aSyn 5UTR inh = MLPCN primary screen, SNCA 5' untranslated region | inhibition, % (tested at 7.5 µM) | alpha-synuclein 5'UTR reporter, inhibitor activity | hit rate 0.82% among 300,000; in the data active = inhibition above about 60%;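 note: H4 neuroglioblastoma cells stably carrying SNCA 5'UTR luciferase fusion; 0% = DMSO wells and 100% = positive control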
Ba/F3 V617F tox = reduced viability of JAK2V617F-dependent Ba/F3 cells, primary screen, JAK2V617F inhibitor project, cell-based, Ba/F3 EpoR-JAK2V617F, luminescence; ATP luminescence; inhibition, % at 5.6 µM; hit rate 1.1% among 220,000; AID 1446, 2008;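 active = inhibition above the campaign mean plus 3 SD over all tested compounds, cut at about 24% in these data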;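 note: cytokine-independent growth of Ba/F3 cells driven by EpoR plus mutant JAK2; 0% = DMSO-treated cells and 100% = JAK inhibitor I control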
KLF5 inh = KLF5 expression inhibitors, primary screen, DLD-1 cells, luminescence. DLD-1 KLF5 promoter-luciferase reporter. AID 1700, 2009. inhibition, % at 5 µM. hit rate 0.23% among 290,000;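 active = inhibition above a per-plate limit of that plate's mean compound inhibition plus 3 SD, cut at about 60% in these data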;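 note: 0% = DMSO wells and 100% = LY294002 at 200 µM; higher means less KLF5 promoter-driven luciferase light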
APP 5UTR inh = inhibitors of APP translation via 5'UTR reporter, primary screen, APP 5'UTR luciferase, SH-SY5Y cells | inhibition, % at 2 µM | AID 1285, 2008 | SH-SY5Y APP 5'UTR-luciferase reporter, luminescence | hit rate 0.82% among 190,000;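 active = inhibition above a set limit, derived from the sample mean plus 3 SD, cut at about 45% in these data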
KLF5 confirm = KLF5 expression inhibitors, confirmation, DLD-1 cells, luminescence; inhibition, % at 4 µM; AID 1834, 2009; shares compounds with KLF5 inh; hit rate 79% among 610; DLD-1 KLF5 promoter firefly luciferase reporter;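 active = inhibition above a set limit taken from the earlier primary screen, cut at about 63% in these data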;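 note: 0% = DMSO wells and 100% = LY294002 at 200 µM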
IEC-6 tox-2 = cytotoxicity in rat IEC-6 cells, cytotoxicity control for KLF5 inhibitor project, cell-based, luminescence, triplicate. shares compounds with KLF5 inh. IEC-6 rat intestinal cells, viability luminescence. inhibition, % at 4 µM. hit rate 56% among 610. AID 1905, 2009; in the data active = inhibition above about 23%;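 note: cells exposed to compounds for 48 hours before viability read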
Starred values were filed as active, the others as inactive; nt = not tested or not shown.

SMILES | IEC-6 tox-1 | BaF3 parental | aSyn 5UTR inh | Ba/F3 V617F tox | KLF5 inh | APP 5UTR inh | KLF5 confirm | IEC-6 tox-2
COc1cc(C(=O)c2cocc2C(=O)c2ccc3c(c2)OCO3)cc(OC)c1OC | 77* | 78* | 67* | 71* | 63* | nt | 76* | 54*
Cc1cc(C)c2nc(NC(=O)c3ccc(OCC4CCCO4)cc3)sc2c1 (configuration not stated) | 1 | 5 | -21 | -2 | 97* | -14 | 99* | -3
Cc1ccc2c(N)c(C)ccc2c1 | 6 | 5 | -38 | 5 | -35 | -18 | nt | nt
Cc1ccc(-c2noc(CNS(=O)(=O)c3ccccc3)n2)cc1 | -5 | nt | -58 | nt | -30 | nt | nt | nt
CC(C)c1cc(CNC(=O)C2CCC(=O)N(CCc3ccc(Cl)cc3)C2)on1 (configuration not stated) | -6 | nt | 17 | nt | -24 | nt | nt | nt
Cc1ccc(/C=N/NC(=O)c2cc(-c3ccccc3)nc3ccccc23)o1 | 10 | nt | -57 | nt | 9 | nt | nt | nt
COc1ccc(CCNC(=O)[C@H](C)NC(=O)N2CCn3c2nc2ccccc23)cc1OC | 2 | nt | 16 | nt | -26 | nt | nt | nt
COc1ccccc1-c1cc(C(F)(F)F)nc(S(C)(=O)=O)n1 | 8 | 7 | -27 | 5 | 5 | 4 | nt | nt
CCOC(=O)c1sc(NC(=O)c2ccc3ncsc3c2)nc1C | -3 | -2 | -89 | -4 | 94* | -83 | 75* | 3
CCCN1C=CC(=C2C(=O)c3ccccc3C2=O)C=C1 | 18 | 21 | 132* | 18 | 107* | 81* | 106* | 24*
CCCS(=O)(=O)c1cnc(C2COc3ccccc3O2)nc1N (configuration not stated) | 12 | nt | 68* | nt | 98* | nt | 78* | 5
Cc1cc(-c2ccccc2)n(-c2cc(N/N=C/c3ccccc3O)ncn2)n1 | 3 | 76* | nt | 69* | 70* | 96* | 88* | -6
Cc1ccc(NC(=O)c2cc3ccccc3oc2=O)cc1S(=O)(=O)N(C)C | 4 | 5 | 73* | 2 | 76* | 47* | 87* | -7
CCCc1ccc(-c2ccc(/C=C/C(=O)O)cc2)nc1 | 8 | -3 | 115* | -3 | 79* | 46* | 83* | -3
COc1ccc(-c2cn(-c3ccc(SC(F)F)cc3)c3[n+]2CCC3)cc1OC | -3 | 3 | 1 | -4 | -21 | 8 | nt | nt
Cn1nnnc1Sc1ncnc2scc(-c3ccccc3)c12 | 14 | -6 | -59 | -2 | -11 | 8 | nt | nt
C=CS(=O)(=O)c1ccc(Oc2ccc(S(=O)(=O)C=C)cc2)cc1 | 76* | 68* | -108 | 84* | 77* | 90* | 47 | 38*
Cc1ccc2nc(-c3ccccc3)cn2c1 | 16 | 15 | 120* | 15 | 84* | -3 | 77* | 23*
C=CCc1cccc(/C=N/NC(=O)c2ccc3nc[nH]c3c2)c1O | 12 | nt | 43 | nt | 63* | nt | 46 | 27*
COc1ccc(CCC(N)=O)cc1OC | 2 | 9 | 10 | 2 | 70* | 1 | -5 | -10
CSc1cccc(N2C(=O)C3CCCN3C2=S)c1 (configuration not stated) | -2 | nt | -16 | nt | -34 | nt | nt | nt
Oc1cccc2ccc(Nc3ccccn3)nc12 | -3 | 76* | 98* | 98* | 105* | 80* | 102* | 14
CCOc1cc(Br)cc(/C=N/NC(=O)c2cccnc2)c1O | -1 | nt | 13 | nt | 100* | nt | 94* | -3
CCOC(=O)C1=C(C)N=C(SC)N(C)C1c1ccccc1 (configuration not stated) | -1 | 7 | 2 | -2 | -6 | 14 | nt | nt
CCOC(=O)c1sc(NC(=O)c2cc3c(s2)CCC(C)C3)nc1C (configuration not stated) | 0 | 3 | -101 | -1 | 86* | -16 | 88* | 9
SMILES | IEC-6 tox-1 | BaF3 parental | aSyn 5UTR inh | Ba/F3 V617F tox | KLF5 inh | APP 5UTR inh | KLF5 confirm | IEC-6 tox-2
CC1(c2ccc(OC(F)F)cc2)NC(=O)N(CC(=O)Nc2ccc(Cl)cc2F)C1=O (configuration not stated) | 3 | nt | 15 | nt | 8 | nt | nt | nt
CC(=O)Nc1ccc2c(c1)CCCC2=O | 2 | 5 | -21 | -1 | -4 | nt | nt | nt
O=C(Cc1ccc(Br)cc1)Nc1ccc(S(=O)(=O)Nc2ncccn2)cc1 | -3 | nt | -3 | nt | -6 | nt | nt | nt
COc1ccc(C(=O)Nc2nc3ccccc3[nH]2)cc1 | 15 | nt | 71* | nt | 65* | nt | 56 | 13
CNc1ccccc1C(=O)OCC(=O)N(CCOC)c1c(N)n(CC(C)C)c(=O)[nH]c1=O | nt | nt | 14 | nt | nt | nt | nt | nt
COc1cc(CNc2ccc(S(N)(=O)=O)cc2)ccc1OCC(=O)NC1CCCCC1 | -8 | 4 | -8 | 2 | 75* | 13 | -12 | 8
CC(C)(C)C(=O)Nc1ccc(NC(=O)c2ccco2)nc1 | 2 | nt | 102* | nt | 94* | nt | 102* | 9
COc1ccc(-n2ncc3c(N(C)C4CCCCC4)ncnc32)cc1 | 5 | nt | 94* | nt | 74* | nt | 64* | 1
COc1ccc(OC)c(Nc2nc(=O)c3cccnc3s2)c1 | 0 | 3 | nt | 1 | 75* | 2 | 65* | -3
COc1cc(OC)cc(N(C(=O)CNC(=O)c2ccco2)C(C(=O)NCC2CCCO2)c2ccccc2)c1 (configuration not stated) | -5 | nt | 18 | nt | 65* | nt | 6 | 8
Cc1cc(Cl)c2oc(C(=O)N(C)Cc3nccn3C)c(C)c2c1 | 3 | nt | 8 | nt | 3 | nt | nt | nt
O=C(CSCC(=O)Nc1ccccc1)N/N=C/c1c(O)ccc2ccccc12 | -2 | 3 | 76* | 2 | 68* | 66* | 79* | 0
O=c1cc(-c2ccccc2)[nH]n1-c1ccc([N+](=O)[O-])cc1 | -4 | 6 | -59 | -1 | -34 | 5 | nt | nt
Cc1cc(C(F)(F)F)c(C#N)c(SCC(=O)Nc2nc3ccccc3s2)n1 | 5 | 1 | -34 | 1 | -36 | -180 | nt | nt
CC(C)c1ccc(NC(=O)c2ccccc2NC(=O)C2CCCCC2C(=O)O)cc1 (configuration not stated) | 5 | nt | -121 | nt | -168 | nt | nt | nt
Cc1ccc(C)c(CSc2nc3[nH]ncc3c(=O)[nH]2)c1 | 63* | 76* | 24 | 83* | 65* | 85* | 68* | 53*
O=C(N/N=C/c1cccs1)c1cc(-c2ccncc2)nc2ccccc12 | 72* | 73* | 62* | 69* | 75* | 95* | 83* | 60*
CC(CC(=O)Nc1nnc(C(C)(C)C)s1)c1ccccc1 (configuration not stated) | -5 | nt | -9 | nt | -6 | nt | nt | nt
CCOc1ccc(N(C(C)C(=O)N2CCCC2)S(C)(=O)=O)cc1 (configuration not stated) | -4 | nt | -2 | nt | -24 | nt | nt | nt

Source: PubChem
